Compound activity (PubChem BioAssay)
JMJD2A Tudor inh: qHTS Assay for Inhibitors of JMJD2A-Tudor Domain | AlphaScreen JMJD2A-Tudor / H3K4me3 peptide binding | Lysine-specific demethylase 4A (Homo sapiens), O75164 | Potency, µM (series often up to 114 µM), for the others: at the highest dose activity change, negative = inhibition, most hits filed as inhibitors | AID 504339, 2011 | 4.4% of 390,000 active; note: potency is the fitted concentration of half-maximal effect; % is set by controls: 0 for no effect and ±100 for the full control effect; nearly all actives have a fitted effect of over 50% in size
G9a block: qHTS Assay for Inhibitors of Histone Lysine Methyltransferase G9a; G9a H3K9 monomethylation, AlphaScreen, 2 h; Potency, µM (titrated, usually from 102 µM), without a hit: at the highest dose activity, negative = inhibition, most hits filed as inhibitors; 8.8% of 350,000 active; note: potency is the fitted concentration of half-maximal effect; % is set by controls: 0 for no effect and ±100 for the full control effect; nearly all actives have a fitted effect of over 75% in size
Target sequence (Q96KQ7 913-1193 limits assumed): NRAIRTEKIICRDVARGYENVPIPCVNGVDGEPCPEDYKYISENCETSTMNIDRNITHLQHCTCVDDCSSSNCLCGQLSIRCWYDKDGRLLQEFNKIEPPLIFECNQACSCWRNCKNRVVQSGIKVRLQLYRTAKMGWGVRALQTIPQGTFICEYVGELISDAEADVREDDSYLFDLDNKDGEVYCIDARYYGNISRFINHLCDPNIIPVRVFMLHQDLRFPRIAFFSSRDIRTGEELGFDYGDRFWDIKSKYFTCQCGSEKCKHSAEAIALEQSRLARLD
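AlphaScreen detection with an anti-monomethyl H3K9 antibody quantified product after a 2 h room-temperature reaction containing 500 nM biotinylated H3K9 peptide, 20 µM SAM and 20 nM enzyme, which had been preincubated 15 min with compound.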
CtBP-E1A inh: qHTS Assay for Inhibitors of the CtBP/E1A Interaction; AlphaScreen GST-E1A/His-CtBP binding, 1536-well; active compounds read low; 0.49% of 340,000 active; activity change, % (no concentration beside the values); CtBP / adenovirus E1A interaction (AlphaScreen); in the data active = activity change below about -65%; inconclusive = mostly about -30% to -63%; note: % is set by controls: 0 for no effect and ±100 for the full control effect
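Steps: dispense buffer (Tris pH 8.0, NaCl 300 mM, TCEP 1 mM, BSA, Tween 20); add 5X protein mix (GST-E1A, His-CtBP, 125 nM each); pin 23 nL compound; 2 h at 37 °C, dark; add 5X beads (50 ug/mL); 1 h; read.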
Six1-Eya2 blk: qHTS Assay for Inhibitors of the Six1/Eya2 Interaction | activity change, % (concentration not given with the values) | AlphaScreen GST-Six1/His-Eya2 binding, biochemical; active compounds read low | 0.56% of 360,000 active | AID 651725, 2012; in the data active = activity change below about -65%; inconclusive = mostly about -30% to -63%; note: % is set by controls: 0 for no effect and ±100 for the full control effect
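AlphaScreen with GST-Six1 and His-Eya2 (5X mix: 250 nM and 500 nM), glutathione donor and nickel acceptor beads; buffer 50 mM Tris pH 8.0, 300 mM NaCl, 1 mM TCEP; 1 h at 37 C in the dark.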
HP1b binding inh: HTS for Inhibitors of HP1-beta Chromodomain Interactions with Methylated Histone Tails; Chromobox protein homolog 1 (Homo sapiens), P83916; AlphaScreen HP1-beta / biotin-H3K9me3 peptide binding; Potency, µM (titrated, usually from 114 µM), for inactives: at the highest dose activity change, negative = inhibition, usual class: inhibitors; 0.56% of 390,000 active; AID 540317, 2011; note: potency is the fitted concentration of half-maximal effect; nearly all actives have a fitted effect of over 70% in size
Target sequence (P83916 whole entry, looked up): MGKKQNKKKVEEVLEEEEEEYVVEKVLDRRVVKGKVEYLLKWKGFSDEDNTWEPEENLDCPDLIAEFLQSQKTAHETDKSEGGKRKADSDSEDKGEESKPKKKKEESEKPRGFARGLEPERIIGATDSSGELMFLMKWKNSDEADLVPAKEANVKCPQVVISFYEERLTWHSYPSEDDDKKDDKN
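Compound inhibition of the preformed complex between 50 nM HP1-beta and 50 nM biotinylated H3K9me3 peptide was read by AlphaScreen. Buffer was PBS pH 7.4 with 0.01% Tween-20. Incubations ran 30 min at room temperature, with 10 ug/mL donor/acceptor beads.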
BAZ2B block: qHTS Assay for Inhibitors of BAZ2B; AlphaScreen BAZ2B-H3K14Ac peptide displacement; AID 504333, 2011; Bromodomain adjacent to zinc finger domain protein 2B (Homo sapiens), Q9UIF8; Potency, µM (top dose mostly 114 µM), for the others: at the top dose activity change, negative = inhibition, actives largely listed as inhibitors; 4.4% of 360,000 active; note: potency is the fitted concentration of half-maximal effect; % is set by controls: 0 for no effect and ±100 for the full control effect; nearly all actives have a fitted effect of over 60% in size
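In this displacement format the biotinylated H3(5-23) peptide acetylated at Lys14 serves as ligand at 50 nM, with BAZ2B at 50 nM in PBS pH 7.4 containing 0.01% Tween-20. Donor and acceptor beads are 10 ug/mL final.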
* hit, by the source's call; ? = inconclusive; nt = not tested or not shown; [ ] = dose if it differs, or a comment. A selection: hits, their analogues and other compounds. The true share with any hit is near 10%. Unless noted, calls come from the whole dose curve; as a rule, active = well fitted inhibition curve with a large enough effect; inconclusive = small, poorly fitted or top-dose-only effect; inactive = no such curve, though single readings can be large or run the other way.

SMILES	JMJD2A Tudor inh	G9a block	CtBP-E1A inh	Six1-Eya2 blk	HP1b binding inh	BAZ2B block
Nc1nc(Nc2ccc(Cl)cc2)c(NC=O)c(=O)[nH]1	?	nt	-18	-9	4%	nt
O=C(N/N=C/c1ccc(Br)cc1)c1ccc(NC(=O)c2ccccc2)cc1	-16%	nt	0	1	22%	nt
C/C(=N/NC(=O)CNC(=O)/C=C/c1ccco1)c1ccc(Cl)cc1	-30%	-38%	10	0	22%	56µM*
COc1cc(C2NC(=S)NC(O)(C(F)(F)F)C2C(=O)c2cccs2)cc(OC)c1O (centres undefined)	-8%	79µM*	0	22	40%	-2%
CC(C)Cn1c(N)c(C(=O)COC(=O)c2cc(-c3ccco3)nc3ccccc23)c(=O)n(C)c1=O	40µM*	?	-3	-9	?	79µM*
CCc1cccc(CC)c1NC(=S)/C(=C(\[O-])c1ccc(Cl)s1)[n+]1ccccc1	?	45µM*	3	-9	-16%	?
O=C(CSc1nnc(-c2ccccn2)n1Cc1ccco1)c1ccc(Cl)cc1	?	40µM*	-18	-22	13%	?
CCc1nnc(NC(=O)c2cc(-c3ccco3)nc3ccccc23)s1	?	50µM*	-4	-17	-15%	40µM*
C=C1CCN(C(CC(C)C)C(=O)NCc2ccc(Cl)c(Cl)c2)S(=O)(=O)c2ccccc21 (centres undefined)	-8%	nt	nt	nt	25%	nt
O=C(Oc1cccc([N+](=O)[O-])c1)c1ccc2c(=O)n3c(nc2c1)CCC3	?	7%[12.7 µM]	-10	?	-11%	50µM*
CCN(CC)CCN(C(=O)CN1C(=O)c2ccccc2C1=O)c1nc2cc3c(cc2s1)OCO3	?	?	-83*	-10	-1%	?
O=C(Oc1ccc(F)cc1)c1cccnc1	-8%	29%	nt	1	31%	10%
C[C@H]1CN([C@@H](C)CO)C(=O)CCCn2nncc2CO[C@H]1CN(C)S(=O)(=O)c1ccc2ccccc2c1	nt	nt	-9	-12	nt	nt
O=C(Nc1ccc2nccnc2c1)N1CCCCCC1	-11%	nt	nt	nt	65%	nt
CCC(=NCc1ccc(Cl)c(Cl)c1)c1nc(-c2ccco2)oc1O	?	45µM*	-21	?	?	13µM*
COc1cccc(-c2ccc(-c3noc(-c4ccccc4F)n3)c(OC)n2)c1	28%	15%[12.7 µM]	8	8	75%	35%
CCn1c(CCc2nc3ccccc3[nH]2)n[nH]c1=S	4µM*	?	1	8	12%	-15%
COC(=O)c1ccc(NC(=S)NCCCn2ccnc2)cc1	-23%	-10%	0	-2	4%	79µM*
O=C(c1cccc(S(=O)(=O)N2CCOCC2)c1)N1CCCc2ccccc21	-7%	11%[12.7 µM]	3	-2	34%	10%
O=C(O)COc1ccc(Br)cc1/C=C1/SC(=O)N(CC(=O)N2CCCC2)C1=O	?	-36%[2.33 µM]	-2	4	38%	4%
COc1cc(C(=O)NC2CCN(CC(=O)Nc3cccc(C)c3C)CC2)cc(OC)c1OC	?	7%[59 µM]	9	-2	25%	-21%
CCN(CC)c1ccc(C(=C2C=CC(=[N+](CC)CC)C=C2)c2ccccc2)cc1	16µM*	nt	-8	?	10µM*	nt
COCCNC(=O)C(c1ccc(C)o1)N(CC1CCCO1)C(=O)Cn1nnc2ccccc21 (centres undefined)	-22%	50µM*	4	-2	67%	-9%
Nc1nc(SCc2nnc(SCC(=O)O)n2-c2ccccc2)nc2sc3c(c12)CCCC3	-31%	79µM*	?	?	14%	-32%
CC(=O)Nc1ccc(OC(=O)c2ccccc2OC(C)=O)cc1	nt	-4%[12.7 µM]	nt	nt	nt	nt
Brc1ccc(C2=Nn3c(nnc3-c3cccnc3)SC2)s1	50µM*	18%[12.7 µM]	-26	-22	34%	0%
